The list is not random: actives were taken first. Their share in the collection is about 0.69%.
A-T KAP1 phos: potential ataxia-telangiectasia treatments restoring KAP-1 phosphorylation. F2112 A-T fibroblasts, KAP-1 phosphorylation AlphaLISA; neocarzinostatin DNA damage 30 min before lysis. Potency, µM (series often up to 57.5 µM), actives largely listed as activators. 320,000 compounds, 0.19% hits. AID 485349; further: nearly all actives have a fitted effect of over 45% in size
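hTERT-immortalized A-T patient fibroblasts (F2112), 500 cells/well in OPTI-MEM, 1% FBS, got compounds for 60 min, then NCS for 30 min at 37C. Lysates were then assayed for phospho-KAP-1 by AlphaLISA (anti-pKAP1 donor, anti-KAP1 acceptor beads), 6 hr at 25C.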
PKM2 act: PKM2 (human) enzyme activation | P14618 | purified PKM2, Kinase-Glo ATP luminescence, activation; response scale: 0% is enzyme alone, no compound | Potency, µM (titrated, usually from 57.5 µM), actives largely listed as activators | 260,000 compounds, 0.34% hits; further: nearly all actives have a fitted effect of over 55% in size
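hPK-M2, >95% pure; 0.1 mM ADP / 0.5 mM PEP final; imidazole pH7.2 buffer w/ 7 mM MgCl2, 50 mM KCl; 1 h RT; Kinase-Glo lum. Intermediate enzyme activity for dual inhibitor/activator qHTS.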
IL2 activator: activates IL-2 in a cell-based reporter assay; activation, % (series mostly up to about 46 µM); IL-2 activation reporter assay, cell-based qHTS; stimulated with anti-CD3/CD4/CD28 beads; in transgenic mouse T cells; 360,000 compounds, 0.065% hits; in the data active means activation above about 50%; inconclusive means mostly about 30% to 49%
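Unstimulated transgenic mouse T cells; 60-min compound exposure; bead-based TCR/CD4/CD28 stimulation; 18 h culture, 37 degrees C; dual fluorescence (EGFP, DsRed) plate cytometry.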
TCR activator: T cell receptor activation; AID 504894; 330,000 tested, under 10 active; primary human leukocytes, anti-CD3, IL-2 HTRF, 48 h; Potency, µM (doses to about 9.22 µM), most hits filed as activators
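Compounds are tested in HTS on primary human leukocytes co-incubated with a-CD3 beads for 48 hr. IL-2 output is measured by time-resolved FRET.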
Tb PFK block: T. brucei PFK enzyme inhibition; O15648; T. brucei PFK, ADP-Glo luminescence; Potency, µM (titrated, usually from 57.5 µM), hits mostly inhibitors; 330,000 compounds, 0.17% hits; AID 485367; further: nearly all actives have a fitted effect of over 60% in size
Target sequence (O15648 whole entry, looked up): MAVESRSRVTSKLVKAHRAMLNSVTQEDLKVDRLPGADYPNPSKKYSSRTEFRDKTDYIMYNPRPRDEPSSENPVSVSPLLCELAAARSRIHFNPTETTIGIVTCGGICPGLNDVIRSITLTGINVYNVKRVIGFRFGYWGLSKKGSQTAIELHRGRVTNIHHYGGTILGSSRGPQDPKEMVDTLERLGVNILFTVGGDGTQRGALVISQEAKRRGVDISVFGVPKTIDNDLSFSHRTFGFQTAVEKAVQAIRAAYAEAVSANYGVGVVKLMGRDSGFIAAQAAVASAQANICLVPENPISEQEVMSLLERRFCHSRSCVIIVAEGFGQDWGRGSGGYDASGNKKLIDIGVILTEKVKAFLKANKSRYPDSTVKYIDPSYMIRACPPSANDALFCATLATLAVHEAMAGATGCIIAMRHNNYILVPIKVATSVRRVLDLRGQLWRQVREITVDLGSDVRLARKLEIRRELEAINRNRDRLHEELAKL
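PFK 1.25 nM, F6P 0.5 mM, ATP 0.1 mM, 0.1 M TEA pH 8.0, 5 mM MgCl2, 0.01% Tween20, 0.1% BSA; 45 min RT. ADP-Glo readout. qHTS titration up to 57 uM; curves fitted, compounds curve-classed.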
Integrin act MD: activators of alpha7 integrin expression for muscular dystrophy; alpha7betagal myoblasts, beta-gal FDG fluorescence, 48 h; 350,000 compounds, 0.064% hits; AID 624291; Potency, µM (top dose mostly 38.3 µM), hits mostly activators; further: nearly all actives have a fitted effect of over 60% in size
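Alpha7betagal+/- myoblasts (passage 13) were plated 16-24 hr, then exposed to compounds (1:260 dilution of DMSO stock) for 48 hours at 37C. After MPER lysis, β-galactosidase reporter activity was read as FDG fluorescence (ex 480/em 540) after 30 minutes.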
A number is an active result; i = inactive; ? = inconclusive; nt = not tested or not shown; [ ] = dose if it differs, or a comment. Unless noted, the call rests on the fitted dose curve; in most records, active means well fitted curve in the direction sought with a large enough effect; inconclusive means small, poorly fitted or top-dose-only effect, or another doubt; inactive means no such curve, though single readings can be large; an effect the other way counts as inactive or inconclusive.

SMILES	A-T KAP1 phos	PKM2 act	IL2 activator	TCR activator	Tb PFK block	Integrin act MD
COc1ccc(C2c3ccc(O)cc3Oc3ncn(CCN4CCOCC4)c(=N)c32)cc1 (configuration not stated)	i	i	i	i	i	i
N=c1n(CCN2CCCCC2)c2ccccc2n1CC(=O)c1ccc(Cl)c(Cl)c1	35µM	i	i	i	i	i
COC(=O)c1c(N2C(=O)CC(Sc3ccccc3C(=O)O)C2=O)sc2c1CCCC2 (configuration not stated)	i	7.9µM	i	i	i	?
O=C(COC(=O)c1ccco1)Nc1cc(S(=O)(=O)N2CCOCC2)ccc1Cl	i	nt	i	i	i	i
COC(=O)[C@@]1(Cc2ccc(OC)cc2)[C@H]2c3cc(C(=O)N(C)C)n(Cc4nc5ccccc5[nH]4)c3C[C@H]2CN1C(=O)c1ccccc1	nt	i	nt	nt	nt	nt
CCc1sc(C(C2C(=O)CC(C)(C)CC2=O)C2C(=O)CC(C)(C)CC2=O)cc1[N+](=O)[O-]	i	22.4µM	i	i	i	i
COC(=O)c1cccc(-n2c(CCC(=O)O)ccc2-c2cccs2)c1	i	18µM	i	i	i	i
Cc1c([N+](=O)[O-])cc(N2C(=O)C=CC2=O)cc1[N+](=O)[O-]	nt	nt	i	i	nt	i
COC(=O)N1C2=C(c3ccccc3[C@@H]1CC(=O)Nc1ccc3ccc4cccc5ccc1c3c45)[C@@H]1C(=O)N(c3ccccc3)C(=O)[C@@H]1[C@H](C)C2	nt	i[11.5 µM]	nt	nt	nt	nt
CCCCCCc1cc2cc(S(=O)(=O)c3ccc(F)c(Cl)c3)c(=O)oc2cc1O	28.2µM	i	i	i	i	i
NC(=O)c1nsc(C(=O)N(c2ccccc2)C(C(=O)NCc2ccc(F)cc2)c2ccco2)c1N (configuration not stated)	i	i	i	i	i	i
CCn1cc(/C=C/c2cc[n+](C)cc2)c2ccccc21	3.16µM	nt	112.9	i	i	i
c1ccc(OCc2nn3c(Cn4cnc5ccccc54)nnc3s2)cc1	i	4.5µM	i	i	i	i
C=CCn1c(=N)n(CC(=O)OC)c2ccccc21	i	i	i	i	i	i
O=C(NC1CCCCC1)c1ccc(CS(=O)(=O)Cc2ccccc2F)o1	i	i	i	i	i	i
COC(=O)[C@@]1(Cc2ccccc2)[C@H]2c3cc(C(=O)N4CCCC4)n(CC4CC4)c3C[C@H]2CN1C(=O)c1ccccc1	nt	i	nt	nt	nt	nt
COC(=O)c1ccc(CSc2nnc3nc(C)cc(C)n23)cc1	i	i	i	i	i	i
CCO[C@H]1OC(C(=O)N2CCN(C)CC2)=C[C@@H](c2csc3ccccc23)[C@@H]1CCCO	20µM	i	i	i	i	i
CCCC1(C(=O)OC)C=C2C(=C(C)C(=O)C2C)CN1 (configuration not stated)	nt	i	nt	nt	nt	nt
C=CCn1cc(/C=C/c2cc[n+](C)cc2)c2ccccc21	i	i	457.4	i	i	i
CNC(=S)N/N=C/c1c(C)c(C(=O)c2ccc(F)cc2)n2ccccc12	i	nt	83.3	i	i	i
N#CC1=C(N)Oc2cc(O)ccc2C1c1cccnc1 (configuration not stated)	i	i	i	i	i	i
Cc1cc(NC(=O)Cn2cnc3c(nnn3-c3ccc(C)c(Cl)c3)c2=O)no1	i	i	i	i	i	i
CCc1ccc(CCC(=O)Nc2ncc(Cc3ccccc3Cl)s2)o1	i	14µM	i	i	i	i
Brc1ccc2nc(CSc3ncn[nH]3)cn2c1	i	20µM	i	i	i	i
SMILES	A-T KAP1 phos	PKM2 act	IL2 activator	TCR activator	Tb PFK block	Integrin act MD
CCOC(=O)c1sc(=S)n(-c2ccc(OC)cc2)c1N	i	i	i	i	i	i
Cc1ccc(S(=O)(=O)N2CCN(C(=O)CSc3ccc(F)cc3)CC2)cc1	i	13µM	i	i	i	i
CCOC(=O)NC[C@H](Cc1ccc(OCCc2nc(-c3ccccc3)oc2C)cc1)N/C(C)=C\C(=O)c1ccc(C(F)(F)F)cc1	nt	i	nt	nt	nt	nt
Cc1nnc2sc(SCc3ccccc3Cl)nn2c1=O	i	7.1µM	i	i	i	i
Cn1c(=O)c2c(nc(Sc3ncnn3CC(=O)N3CCOCC3)n2C)n(C)c1=O	i	i	i	i	i	i
O=[N+]([O-])c1ccc(CNc2cccc(Cl)c2)s1	i	i	i	i	7.6µM	i
CCCCn1nnnc1C1(C)CCC(=O)N1CC(F)(F)F (configuration not stated)	nt	nt	i	nt	nt	nt
COC(=O)[C@@H]1C[C@@]2(Br)c3ccccc3N(S(=O)(=O)c3ccccc3)[C@H]2N1C(=O)OC	nt	nt	i	i	nt	i
O=C1OC(c2ccccc2)=C/C1=C/N1CCOCC1	i	16µM	i	i	?	i
Cc1cc(SCc2ccccc2F)nc(=O)[nH]1	i	16µM	i	i	i	i
Cn1cccc1/C=C1\SC(=O)N(c2ccccc2)C1=O	i	i	250	i	i	i
COc1ccc2[nH]c3c4c(ccc3c2c1)C(=O)C=CC4=O	i	1.26µM	i	i	12µM	i
Cn1ncc(N=Cc2c(O)ccc3ccccc23)c1C(=O)Nc1cccc(Cl)c1	i	i	247	i	i	i
O=c1oc2cc(O)ccc2cc1-c1nc2c(s1)CCc1ccccc1-2	18µM	i	50	i	i	i
COC/C=C/C1=CC2=CC(=O)C(C)(OC(=O)c3cnc4ccccc4n3)C(=O)C2=CN1c1ccc(CO)cc1 (configuration not stated)	i	i	nt	nt	4.78µM	nt
COc1ccc2c(c1)C(NC(=O)C(F)(F)F)CC2=O (configuration not stated)	i	i	i	i	i	i
Cn1c(N2CCOCC2)c(/C=N/OC(=O)c2ccc(F)cc2)c2ccccc21	35µM	i	i	i	i	i
Cc1nnc2sc(SCc3ccccc3)nn2c1=O	i	?	nt	i	i	nt
O=C(Nc1nnc(SCc2ccc(F)cc2)s1)C1CC(=O)N(Cc2ccccc2)C1 (configuration not stated)	i	13µM	i	i	i	i
COc1ccccc1NC(=O)N(Cc1ccco1)Cc1cc2ccc(C)c(C)c2[nH]c1=O	i	15.8µM	i	i	i	i
CCNC(=O)CSc1nc(-c2ccc(F)cc2)cs1	i	i	i	i	i	5.01µM
COC(=O)c1ccc(C(NC(=O)OCc2ccccc2)/C(=C/[C@@H](C)C(=O)NCCF)c2cccnc2)cc1 (some centres not stated)	nt	i	nt	nt	nt	nt
Cc1csc(SCC(=O)N2CCN(S(=O)(=O)c3ccc(Cl)cc3)CC2)n1	i	?	i	i	i	i
C[C@H]1Cc2c(-c3ccccc3)nc3c(c2CO1)CN(S(=O)(=O)c1ccc2c(c1)OCCN2C)CC3	nt	i[11.5 µM]	nt	nt	nt	nt
C=CCN1c2ccccc2[C@]23C[C@@H](C(=O)OC)N(S(=O)(=O)c4c(C)noc4C)C2=NC(C(=O)OC)=C(C(=O)OC)[C@H]13	nt	i[11.5 µM]	nt	nt	nt	nt
